Screens (PubChem)
Mdm2-MdmX inh = inhibitors of human Mdm2-MdmX association, primary screen, cell-based, luminescence, split luciferase, SaOS-2, uHTS; 3% of 330,000 active; inhibition, % at 8 µM; Protein Mdm4 (Homo sapiens) + E3 ubiquitin-protein ligase Mdm2 (Homo sapiens), …; SaOS-2 split-luciferase Mdm2/MdmX complementation;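 active = inhibition of at least 50% at 8 µM in the primary screen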
Beta apoptosis = inhibitors of cytokine-induced beta cell apoptosis, primary screen, luminescence. INS-1E cytokine-induced death, ATP luminescence, 48 h; percent of positive-control rescue, neutral wells zero. protection from apoptosis, % (no concentration beside the values). 0.8% of 300,000 active. AID 435005, 2010;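 active = Every replicate reaches about 75%, or at least half do and their mean reaches it too, limit read from the data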;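 also: higher means more ATP so stronger rescue from cytokine killing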
Calb FLC = C. albicans growth inhibition with fluconazole, primary screen, CaCi-2 strain, Alamar Blue fluorescence; C. albicans CaCi-2 (fluconazole-resistant clinical isolate) + fluconazole, 48 h; growth inhibition, % (concentration not given with the values); 0.57% of 300,000 active; AID 1979, 2009;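 active = growth inhibition above about 58% in most replicates, limit read from the data, passing the limit was not always enough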;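 also: all wells also contain fluconazole at 8 µg/ml as a sub-toxic cotreatment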
MPTP inh = mitochondrial permeability transition pore inhibitors, primary screen, biochemical, isolated mouse mitochondria, absorbance; Ca2+ swelling absorbance, 30 min; inhibition, % at 10 µM; 1.4% of 360,000 active;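 active = inhibition of 50% or more, scaled per plate between neutral and stimulator controls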
SKKanGAS inh = S. pyogenes SKKanGAS growth inhibitors in kanamycin, primary screen, streptokinase expression inhibitor project, SKKanGAS strain, BacTiter-Glo luminescence | 1.3% of 300,000 active | 6 h | inhibition, % at 7.5 µM;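 active = mean replicate score, as percent of positive control median, at least 50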;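 also: strain carries kanamycin resistance gene driven by streptokinase promoter and grows in 40 µg/ml kanamycin; loss of luminescence reflects streptokinase promoter inhibition or plain growth inhibition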
CSC inhib = cancer stem cell viability inhibitors, primary screen, luminescence | cancer stem cell-like cells viability | 1.1% of 300,000 active | inhibition, % at 7.5 µM; in the data active = inhibition above about 75%; tested in HMLE shEcad cells
Large screens that a line does not name were inactive. Rows were chosen to be rich in hits. Some 5.4% of all compounds tested hit in one or more screens of this group.

O=C(Nc1ccc(O)c(-c2nc3ccccc3o2)c1)C1(c2ccc(Br)cc2)CCCC1	CSC inhib 84
O=C(NCc1cccs1)c1nc2c(nnn2Cc2ccccc2Cl)c(=O)[nH]1	CSC inhib 111 (no result: Mdm2-MdmX inh)
NC(=O)N/N=C/c1cn(-c2ccccc2)nc1-c1ccccc1	none
O=C(N/N=C/c1cc(Br)cc(Br)c1O)c1ccncc1	Beta apoptosis 79, Calb FLC inconclusive, SKKanGAS inh 69 (no result: MPTP inh)
COc1cc(C(=O)N/N=C/c2ccc(OC(=O)c3cccc(C)c3)cc2)ccc1O	SKKanGAS inh 52
O=c1c2ccccc2nc(COc2ccccc2)n1/N=C/c1ccc(O)c(O)c1	none
Cc1cc(C)cc(NS(=O)(=O)c2ccc(NC(=S)NC(=O)c3cccs3)cc2)c1	SKKanGAS inh 77
Cc1cccc(NC(=S)NNC(=O)c2ccccc2Br)c1	none
COc1cccc(CN(C)c2nc(-c3cccs3)nc3ccccc23)c1	none
CC1(C)CC[C@]2(C(=O)O[C@@H]3OC(CO)[C@@H](O)[C@H](O)[C@H]3O)CC[C@]3(C)C(=CCC4[C@@]5(C)CC[C@H](O[C@@H]6OC(C(=O)O)[C@@H](O)[C@H](O)[C@H]6O)C(C)(C)C5CC[C@]43C)[C@@H]2C1 (some centres not stated)	none (no result: Calb FLC, SKKanGAS inh)
COc1ccc(NC(=O)c2c(N)no[n+]2[O-])cc1	Calb FLC 101, CSC inhib 103
O=C(CC(=O)c1cccc([N+](=O)[O-])c1)Nc1ccccc1Cl	Calb FLC 103
CC(C)c1ccc2oc(-c3ccc(NC(=O)c4ncn[nH]4)cc3)nc2c1	Calb FLC 88
C=CCNCCCOc1ccc(Cl)cc1C(C)(C)C	CSC inhib 104
CC(C)(C)c1nc(SCC(=O)c2ccccc2)c2ccccc2n1	SKKanGAS inh 62
CC(C)CCNc1nc(-c2ccco2)c2c(c1C#N)CCCC2	CSC inhib 80
Clc1ccccc1C(c1ccccc1)(c1ccccc1)n1ccnc1	SKKanGAS inh 50 (no result: Calb FLC)
Cn1c2c(c(=O)n(C)c1=O)C(NC(=O)c1ccco1)(C(F)(F)F)C(=O)N2 (configuration not stated)	none
O=C(CSc1ccccc1)Nc1ccc(C(=O)Nc2ccc(O)cc2)cc1	none (no result: Beta apoptosis, CSC inhib)
CC[C@]1(c2ccccc2C)ON(c2ccccc2C(F)(F)F)C1=O	none (no result: Calb FLC, SKKanGAS inh)
COc1ccc(NS(=O)(=O)c2cccc(C(=O)N/N=C(\C)c3ccc(-n4ccnc4)cc3)c2)cc1	CSC inhib 95
O=C(c1ccccc1)N1CCC(c2nc3c(nnn3Cc3ccccc3Cl)c(=O)[nH]2)CC1	none (no result: Beta apoptosis, CSC inhib)
CCOC(=O)c1cc(-c2ccc3c(c2)OCCO3)nc2c1c(C)nn2CCC#N	SKKanGAS inh 81
Nc1c(C(=O)NCc2ccc3c(c2)OCO3)nnn1CC(=O)Nc1ccc(Br)cc1	none
CCOC(=O)N1CCN(C(=O)c2ccc3c(c2)NC(=O)/C(=C/c2ccccc2)S3)CC1	SKKanGAS inh 93
O=C1C(=O)c2ccccc2C([O-])=C1[n+]1ccccc1	none (no result: CSC inhib)
O=C(CNS(=O)(=O)c1ccc(Br)s1)NCC1COc2ccccc2O1 (configuration not stated)	Calb FLC 88
O=C(Nc1ccc(CN2CCOCC2)cc1)c1ccc(F)cc1	none
Cc1ccc(NC(=O)C2C(C(=O)O)C3C=CC2C32CC2)cc1 (configuration not stated)	Calb FLC 79
O=C(OCC(=O)N1CCN(C(=O)c2ccco2)CC1)c1cc(-c2ccccc2)nc2ccccc12	none
O=C(c1cccs1)N1CCC(c2nc3c(nnn3Cc3ccccc3Cl)c(=O)[nH]2)CC1	SKKanGAS inh 52 (no result: Beta apoptosis)
O=C(COc1ccccc1)Nc1nnc(-c2ccc3c(c2)CCCC3)o1	Calb FLC 82, SKKanGAS inh 89
O=C(CCNC(=O)Cn1ccc2ccccc2c1=O)NCCN1CCN(c2cccc(Cl)c2)CC1	none
O=C(NC12CC3CC(CC(C3)C1)C2)c1ccc([N+](=O)[O-])o1	SKKanGAS inh 93, CSC inhib 80
CCC(=O)NC(c1ccco1)c1cc(Cl)c2cccnc2c1OC (configuration not stated)	none (no result: Calb FLC, SKKanGAS inh)
CN(C)CCCNc1ccc(-c2cc(Nc3cccc(Cl)c3)ncn2)cn1	CSC inhib 81
Cc1c(Cc2ccccc2)c(=O)oc2c(O)c(O)ccc12	Calb FLC 108 (no result: Beta apoptosis, CSC inhib)
COc1ccc(C(=O)NC(Cc2c[nH]c3ccccc23)C(=O)O)cc1 (configuration not stated)	none
Cc1cc(C)c2c(n1)sc1c(=O)n(CC(=O)c3ccccc3)cnc12	SKKanGAS inh 93
